# PubChem BioAssay AID743279 (National Center for Advancing Translational Sciences (NCATS), 2014)
# The campaign covered roughly 360,000 compounds. About 17,000 (4.7%) were called active. Inconclusive results (about 5%) are left out. This is one part of a sample in which actives are shown more often than they occur. No stated cut-off is given here; in the data, active means activity change below about -50%; inconclusive means mostly about -30% to -49%; inactive means weaker than that.
# Assay: qHTS for Inhibitors of Inflammasome Signaling: IL-1-beta AlphaLISA Primary Screen
# Conditions: THP-1 LPS/ATP IL-1B secretion, 16 h; at 57.5 µM, hits give low values
# Procedure, shortened: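 THP-1 cells pretreated 1 hr with compounds (up to 57.5 uM final), then stimulated with LPS (250 ng/mL final) plus ATP (1.25 mM final); secreted IL-1B measured by AlphaLISA after 16 hr, decreased signal indicating inhibition.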
# On the % scale 0 is the no-effect control and ±100 the full control effect.
row,Compound,activity change
1,COc1cc(OC)c(C(=O)NCc2ccc3c(c2)OCO3)cc1OC,38% (inactive)
2,COc1ccc(C2c3[nH]c4ccccc4c3CCN2CCCn2cccn2)cc1C (stereo not given),-18.9% (inactive)
3,COc1ccc(-n2c(C)cc(C(=O)CN3C(=O)NC4(CCc5ccccc54)C3=O)c2C)cc1 (stereo not given),-85.6% (active)
4,COc1ccc(C(N)c2csc(NC(=O)Nc3cccc(C(F)(F)F)c3)n2)cc1 (stereo not given),-81.4% (active)
5,COc1ccc(C(O)C(O)(C(=O)OC(C)C)c2ccc(C)cc2)cc1 (stereo not given),-21% (inactive)
6,COc1cccc(CN(C)CC(=O)Nc2ccccc2C(=O)Nc2ccccc2)c1,58.1% (inactive)
7,Oc1ccc(-c2nnc(Nc3ccccc3)c3ccccc23)cc1,13.6% (inactive)
8,Nc1ncnc2c1ncn2[C@@H]1O[C@H](CNC(=O)[C@H](N)Cc2cccnc2)[C@@H](O)[C@H]1O,-4.6% (inactive)
9,COc1cccc(CNc2nc3cc(-c4csc5ccccc45)sc3c(=O)n2C)c1,-22.5% (inactive)
10,CCCOC1CCCN(Cc2cn(C)nc2-c2ccccc2F)C1 (stereo not given),-7.48% (inactive)
11,CCC1C/C(=C/c2cccs2)C(=O)/C(=C/c2cccs2)C1 (stereo not given),-5.91% (inactive)
12,O=C(Nc1ccc(Cl)cc1)Nc1ccc(C(=O)N2CCOCC2)cc1,-29.9% (inactive)
13,O=C(CSc1ccccc1)Nc1ccc(C(=O)Nc2cccc(O)c2)cc1,3.28% (inactive)
14,Cc1ccccc1S(=O)(=O)N1[C@@H](c2cccc(Cl)c2)C(C(=O)OC(C)(C)C)=CC[C@H]1c1ccc(Cl)cc1,-7.69% (inactive)
15,COc1cc(NC(=O)Nc2ccc(C)cc2)cc([N+](=O)[O-])c1,-21% (inactive)
16,COc1c(F)c(F)c(-c2csc(N)n2)c(F)c1F,-14.1% (inactive)
17,O=C(CSCc1ccc([N+](=O)[O-])cc1)Nc1cccc(C(=O)Nc2ccccc2C(=O)O)c1,13.4% (inactive)
18,Cc1cc(N2CCCC2)ccc1NC(=O)COc1ccc(Cl)cc1,2.28% (inactive)
19,COc1ccc(-c2[nH]nc3c2C(c2ccncc2)C(C#N)=C(N)O3)cc1 (stereo not given),0% (inactive)
20,CC(C)C1N=C2c3ccccc3N=C(SCC(=O)c3ccc(O)c(O)c3)N2C1=O (stereo not given),41.9% (inactive)

row,Compound,activity change
1,O=C(c1ccc(Cl)cc1)c1ccc(OCC(O)CN2CCCCC2)cc1 (stereo not given),-52.5% (active)
2,Cc1ccc(NC(=O)CN(C)C(=O)c2cccc(S(=O)(=O)N3CCCC3)c2)cc1,8.98% (inactive)
3,CCCCCCn1c(=O)n2n(c1=O)C[C@]1(OC(=O)NCc3ccc(OC)c(OC)c3)CN(S(=O)(=O)c3ccc(C)cc3)C[C@]1(O)C2,-2.71% (inactive)
4,COc1cccc(-c2cnc(C(O)c3ccccc3OC)[nH]2)c1 (stereo not given),26.3% (inactive)
5,Cc1ccc(O)c(-c2cc(C(=O)Nc3c(C)n(C)n(-c4ccccc4)c3=O)[nH]n2)c1,0% (inactive)
6,O=C(NC1CCCC1)C1c2ccccc2OCC(=O)N1Cc1ccccc1 (stereo not given),27.8% (inactive)
7,CCC(=O)NCc1cc(-c2nn(C)c(=O)c3ccccc23)ccc1OC,-12.6% (inactive)
8,CN(N)c1nc(N2CCCC2)nc(N2CCCC2)n1,3.61% (inactive)
9,COc1ccc2occ(C(=O)c3ccc(N=C(C)N(C)C)cc3)c2c1,-57% (active)
10,O=C(O)c1ccc2c(=O)n3c(nc2c1)/C(=C/c1ccc(Cl)c([N+](=O)[O-])c1)CC3,-64.3% (active)
11,O=C(N[C@@H](Cc1ccccc1)C(=O)OCc1ccccc1)c1nc[nH]c1C(=O)NC1CCNCC1,-10% (inactive)
12,Nc1ncnc2c1ncn2[C@@H]1O[C@H](C(=O)N2CCSC2)[C@@H](O)[C@H]1O,3.32% (inactive)
13,Cc1ccc(N=C2NC(=O)/C(=C/C=C/c3ccco3)S2)cc1C,-91.3% (active)
14,CCCS(=O)(=O)NC(=O)C1(C)CCN(C(=O)c2sccc2C)C1 (stereo not given),6.04% (inactive)
15,COC(=O)Cc1c(-c2[nH]c3ccccc3c2CC(=O)OC)[nH]c2ccccc12,0% (inactive)
16,Cc1cc(NC(=O)Nc2ccccc2[N+](=O)[O-])no1,-17.8% (inactive)
17,CC1CN(Cc2ccco2)C(=S)N(c2ccccc2)C1=O (stereo not given),3.29% (inactive)
18,O=C(/C=C/c1ccc2c(c1)OCCO2)c1ccc(O)cc1,-103% (active)
19,CN(C)CCN(C(=O)C1CCCCC1)c1nc2cc3c(cc2s1)OCO3,-5.98% (inactive)
20,Cc1ccc(S(=O)(=O)N2CCC(=O)N([C@H](COCc3ccccc3)Cc3ccccc3)CC2)cc1,13.2% (inactive)

row,Compound,activity change
1,COc1cc2c(C(=O)N3CCN(C)CC3)c(CSc3ccccc3)n(C)c2cc1Br,-60.2% (active)
2,Cc1cc(Cl)ccc1N1C(=O)CC(SCCC(=O)O)C1=O (stereo not given),9.22% (inactive)
3,CCN(CC)c1ccc(NC(=O)c2ccc(=O)[nH]c2)cc1S(=O)(=O)Nc1ccc(OC)cc1,-3.18% (inactive)
4,COc1ccc(C2N=C(N)N=C(N)N2c2ccccc2)cc1OC (stereo not given),-16.9% (inactive)
5,CCN(CCN(C)C)C(=O)c1ccc2nc(C)c(N(C)C(=O)CCc3ccccc3)n2c1,10.6% (inactive)
6,CC1(C(=O)O)CCN1C(=O)/C=C/c1ccccc1 (stereo not given),23.5% (inactive)
7,CNC(=O)C[C@H]1C(=O)N(Cc2ccccc2)C[C@@H]1CSC,-8.27% (inactive)
8,CNC(=S)N/N=C/c1cn(Cc2ccc(C)cc2)c2ccccc12,-7.55% (inactive)
9,Nc1nc2c(Br)ccc(Br)c2cc1C(=O)NCCc1ccccc1,0% (inactive)
10,CC(=NNC(=S)N1CCCCCC1)c1ccccn1,-106% (active)
11,O=C(NNC(=O)c1ccc2ccccc2c1)c1ccc(Cl)cc1,-7.64% (inactive)
12,Cc1cccc(C(=O)N2CCc3c([nH]c4ccccc34)C2CC(C)C)n1 (stereo not given),7.12% (inactive)
13,O=c1[nH]c2ccccc2n1C1CCN(CCOc2ccccc2)CC1,-51.9% (active)
14,COc1cc(/C=C2/C(=O)ON=C2C)ccc1OCc1ccccc1F,-99.7% (active)
15,COc1cccc(OCc2nnc3n2N=C(c2ccccc2)C(CC(=O)O)S3)c1 (stereo not given),29.1% (inactive)
16,COc1ccc(COC(=O)NC(C(=O)O)c2ccccc2)cc1 (stereo not given),7.03% (inactive)
17,O=C1C(=O)N(CC2COc3ccccc3O2)c2ccccc21 (stereo not given),11.2% (inactive)
18,CCOC(=O)c1c(NC(=S)SC)sc(C(=O)N2CCc3ccccc3C2)c1C,1.46% (inactive)
19,CCN(CC(=O)NC1CCS(=O)(=O)C1)c1nc(-c2cccnc2)nc2ccccc12 (stereo not given),-2.86% (inactive)
20,CC(CC(=O)N1CCN(S(=O)(=O)c2ccccc2)CC1)n1cncn1 (stereo not given),-19.9% (inactive)
